Test results from ChEMBL document CHEMBL3988442, “University of Dundee, Small-Polar-MMV Screening Library” (2021).

Tests used:
[1] = target: T1, Aspartate--tRNA(Asp/Asn) ligase (Mycobacterium tuberculosis (strain ATCC 25618 / H37Rv)) (UniProt P9WFW3); assay: Assay for Asp RNA synthetase-1 from Mycobacterium tuberculosis; format: functional; parameters: scale not given: direction of the effect not stated beside the values; details: 30 µM; also: in the data most compounds retested in dose-response had high values
T1 sequence (whole entry): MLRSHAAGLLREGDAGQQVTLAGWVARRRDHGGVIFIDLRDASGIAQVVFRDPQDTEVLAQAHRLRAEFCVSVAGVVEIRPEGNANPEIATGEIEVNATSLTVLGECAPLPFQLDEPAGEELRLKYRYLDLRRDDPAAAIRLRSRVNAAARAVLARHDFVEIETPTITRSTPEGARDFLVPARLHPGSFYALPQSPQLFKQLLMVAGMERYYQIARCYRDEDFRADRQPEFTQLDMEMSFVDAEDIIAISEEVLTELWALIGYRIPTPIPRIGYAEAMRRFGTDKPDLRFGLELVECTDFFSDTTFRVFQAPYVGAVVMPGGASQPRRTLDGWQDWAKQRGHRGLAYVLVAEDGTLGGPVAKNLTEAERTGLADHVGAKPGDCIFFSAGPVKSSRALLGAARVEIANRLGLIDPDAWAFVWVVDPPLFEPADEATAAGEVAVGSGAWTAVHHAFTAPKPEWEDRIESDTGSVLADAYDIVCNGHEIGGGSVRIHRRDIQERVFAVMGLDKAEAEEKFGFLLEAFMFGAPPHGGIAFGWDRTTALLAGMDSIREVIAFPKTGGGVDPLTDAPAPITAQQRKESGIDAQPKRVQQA

[2] = target: Shiga toxin 2 (Escherichia coli O157:H7) (UniProt P09385+P09386); assay: E. coli 0.157:H7 Shiga Toxin SOP - stx2 screening assay; format: functional; parameters: scale not given: direction of the effect not stated beside the values; details: 30 µM

SMILES | Percent Effect [1] [%] | Percent Effect [2] [%]
CC(C)CNc1nc(C(=O)/N=c2\[nH]nc(C(C)(C)C)s2)cs1 | -0.96 | -23.9
Cc1cnn(CC2CCCN2Cc2cc(=O)n3ccccc3n2)c1 (stereo not drawn) | 2.04 | 2.37
CN(C)C(=O)COCc1cncc2c1CCN(Cc1nccn1C)C2 | 10.5 | -47.9
Cc1nc(CC(=O)N2CCCN(c3ccc(C#N)cc3)CC2)cs1 | -8.71 | -26.6
